Measurements reported in PubChem BioAssay (NCI).
About 79,000 compounds went through this panel and 15% of them were active in at least one assay; those are over-represented in the sample as a whole. The source made the active and inactive calls. Cut-off read from the data, not from the text of the source: active = growth inhibition above about 70%; inactive = the rest.

What was measured:
[1] = NCI Yeast Anticancer Drug Screen. Data for the rad50 strain (AID 155);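 note: 0% = growth of vehicle-only cultures of the same strain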; settings: S. cerevisiae rad50 strain growth inhibition, hits give high values
How it was run: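 Relative growth inhibition (compound vs vehicle) was measured in yeast with a defined repair-gene alteration.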

[2] = NCI Yeast Anticancer Drug Screen. Data for the mec2-1 strain (AID 157); settings: S. cerevisiae mec2-1 strain, hits give high values
How it was run: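 Test agents were screened against the mec2-1 yeast strain, with defined DNA repair or cell cycle alteration. Growth was scored as inhibition against vehicle-only controls.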

[3] = NCI Yeast Anticancer Drug Screen. Data for the sgs1 mgt1 strain (AID 161);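 note: 0% = growth of cultures given vehicle only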; settings: S. cerevisiae sgs1 mgt1 strain, hits give high values
How it was run: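 Inhibition of yeast growth, normalised to vehicle-treated controls, is reported for a strain bearing genetic alterations in DNA damage repair.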

[4] = NCI Yeast Anticancer Drug Screen. Data for the cln2 rad14 strain (AID 165);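 note: 0% = growth equal to vehicle treated cultures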; settings: S. cerevisiae cln2 rad14 strain, hits give high values
How it was run: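 Growth of compound-exposed yeast (cln2 rad14 genotype) measured and expressed as inhibition relative to vehicle.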

[5] = NCI Yeast Anticancer Drug Screen. Data for the bub3 strain (AID 167); settings: S. cerevisiae bub3 mutant strain, hits give high values
How it was run: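 Screening used yeast with an engineered genetic alteration affecting cell cycle control. Compound-exposed cultures were compared with vehicle cultures, and reduced growth was taken as inhibition.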

[6] = NCI Yeast Anticancer Drug Screen. Data for the mlh1 rad18 strain (AID 175); settings: S. cerevisiae mlh1 rad18 strain growth inhibition, hits give high values
How it was run: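 In this whole-cell yeast screen, a strain with altered DNA damage repair is challenged with compound, and its growth is measured against matched vehicle-treated controls.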

[7] = at 5.0 µM (retest, dose inferred, filed as 0.5)
[8] = at 50.0 µM (retest, dose inferred, filed as 5.0)

Measured: growth inhibition

O=[N+]([O-])C12CCCCC1([N+](=O)[O-])CCCC2 (configuration not stated)
inactive: [1]; [7] -1% | [1]; [8] 41% | [1]; at 50.0 µM 62.9% | [2]; [7] -5% | [2]; [8] 30% | [2]; at 50.0 µM 21.6% | [3]; [7] -3% | [3]; [8] 33% | [3]; at 50.0 µM 35.5% | [4]; [7] -9% | [4]; [8] 22% | [4]; at 50.0 µM 31.1% | [5]; [7] -1% | [5]; [8] 65% | [6]; [7] 0% | [6]; [8] 28% | [6]; at 50.0 µM 37.8%
active: [5]; at 50.0 µM 84.8%

C1=C([P+](c2ccccc2)(c2ccccc2)c2ccccc2)CCCC1
inactive: [1]; [7] 22% | [2]; [7] -2% | [3]; [7] 13% | [4]; [7] 24% | [5]; [7] -8% | [6]; [7] 14%
active: [1]; [8] 93% | [1]; at 50.0 µM 89.8% | [2]; [8] 91% | [2]; at 50.0 µM 92.2% | [3]; [8] 84% | [3]; at 50.0 µM 88.5% | [4]; [8] 90% | [4]; at 50.0 µM 86.5% | [5]; [8] 92% | [5]; at 50.0 µM 87.5% | [6]; [8] 91% | [6]; at 50.0 µM 91.9%

CC1=CC2N(C=C1)C(c1ccccc1)=NON2c1cc(C)ccn1 (configuration not stated)
inactive: [1]; [7] -20% | [1]; [8] -10% | [1]; at 50.0 µM 24.7% | [2]; [7] -23% | [2]; [8] 14% | [2]; at 50.0 µM 33% | [3]; [7] -1% | [3]; [8] 23% | [3]; at 50.0 µM 62.5% | [4]; [7] -39% | [4]; [8] 7% | [4]; at 50.0 µM 25.1% | [5]; [7] -44% | [5]; [8] -14% | [5]; at 50.0 µM 5.7% | [6]; [7] -34% | [6]; [8] 38% | [6]; at 50.0 µM 68.9%

COc1ccccc1/C=C1\NC(=S)N(/C=C2\C(=O)Oc3ccccc3C2=O)C1=O
active: [1]; at 50.0 µM 73.2% | [3]; at 50.0 µM 73% | [5]; at 50.0 µM 79.1% | [6]; at 50.0 µM 85.9%
inactive: [1]; [7] 8% | [1]; [8] 32% | [2]; [7] -7% | [2]; [8] 25% | [2]; at 50.0 µM 29.9% | [3]; [7] -6% | [3]; [8] 38% | [4]; [7] -9% | [4]; [8] 47% | [4]; at 50.0 µM 64.7% | [5]; [7] -27% | [5]; [8] 37% | [6]; [7] 9% | [6]; [8] 50%

CCOC(=O)C[P+](c1ccc(C)cc1)(c1ccc(C)cc1)c1ccc(C)cc1
active: [1]; [8] 96% | [1]; at 50.0 µM 96.7% | [2]; [8] 94% | [2]; at 50.0 µM 95.6% | [3]; [8] 82% | [3]; at 50.0 µM 95.8% | [4]; [8] 82% | [4]; at 50.0 µM 89.2% | [5]; [8] 88% | [5]; at 50.0 µM 91% | [6]; [8] 93% | [6]; at 50.0 µM 93.5%
inactive: [1]; [7] 39% | [2]; [7] 17% | [3]; [7] 11% | [4]; [7] 2% | [5]; [7] 21% | [6]; [7] 6%

COC(=O)C12OCC34C(CC5C(C)C6=CC(=O)OC6=CC5(C)C3C(O)C1O)OC(=O)C(OC(C)=O)C24 (configuration not stated)
inactive: [1]; [7] 69% | [2]; [7] 66% | [3]; [7] 63% | [4]; [7] 64% | [5]; [7] 68% | [6]; at 50.0 µM -22%
active: [1]; [8] 99% | [1]; at 50.0 µM 91.6% | [2]; [8] 99% | [2]; at 50.0 µM 93.4% | [3]; [8] 99% | [3]; at 50.0 µM 92.2% | [4]; [8] 99% | [4]; at 50.0 µM 91.7% | [5]; [8] 99% | [5]; at 50.0 µM 92.5% | [6]; [7] 79% | [6]; [8] 99%

CC(=O)NC1=C(Cl)C(=O)c2ccccc2C1=O
inactive: [4]; [7] 21%
active: [1]; [7] 91% | [1]; [8] 99% | [1]; at 50.0 µM 99.5% | [2]; [7] 93% | [2]; [8] 99% | [2]; at 50.0 µM 99.5% | [3]; [7] 70% | [3]; [8] 100% | [3]; at 50.0 µM 99.7% | [4]; [8] 99% | [4]; at 50.0 µM 98.8% | [5]; [7] 96% | [5]; [8] 99% | [5]; at 50.0 µM 99.4% | [6]; [7] 96% | [6]; [8] 99% | [6]; at 50.0 µM 99.5%

COc1ccc(NC(=O)Nc2ccc(Cl)cc2)nn1
inactive: [1]; [7] -1% | [1]; [8] 4% | [1]; at 50.0 µM -10% | [2]; [7] -4% | [2]; [8] -3% | [2]; at 50.0 µM 20.4% | [3]; [7] -3% | [3]; [8] 3% | [3]; at 50.0 µM 1.3% | [4]; [7] -14% | [4]; [8] -8% | [4]; at 50.0 µM 33.8% | [5]; [7] -9% | [5]; [8] -7% | [5]; at 50.0 µM -8.05% | [6]; [7] -7% | [6]; [8] 3% | [6]; at 50.0 µM -3.9%

COc1cc(CSc2ccc(O)cc2)cc(OC)c1OC
inactive: [1]; [7] -3% | [1]; [8] 34% | [2]; [7] -18% | [2]; [8] -16% | [3]; [7] -24% | [3]; [8] 29% | [4]; [7] -18% | [4]; [8] 4% | [4]; at 50.0 µM 50% | [5]; [7] -13% | [5]; [8] 21% | [6]; [7] -5% | [6]; [8] -4%
active: [1]; at 50.0 µM 79.1% | [2]; at 50.0 µM 84.3% | [3]; at 50.0 µM 84.9% | [5]; at 50.0 µM 81.8% | [6]; at 50.0 µM 82.3%
